Results with a measured potency or affinity are listed apart.
Experiments:
Staphylococcus aureus = conditions: Concentration 32 ug.mL-1; ASSAY_TEST Inhibition of Bacterial Growth; detection method Absorption (OD600); MEDIA CAMHB; plate type 384well; NBS; CORNING #3640; time 18 hr
Escherichia coli = conditions: Concentration 32 ug.mL-1; ASSAY_TEST Inhibition of Bacterial Growth; detection method Absorption (OD600); MEDIA CAMHB; plate type 384well; NBS; CORNING #3640; time 18 hr

| SMILES | Inhibition (Staphylococcus aureus) | Inhibition (Escherichia coli) |
| --- | --- | --- |
| CCCCCCCNC(=O)CCNC(=O)C(O)C(C)(C)C (stereo unspecified) | 18.01% | -4.21% |
| CC(C)(COP(=O)(O)O)[C@@H](O)C(=O)NCCC(=O)NCCc1ccccc1 | 15.25% | -8.26% |
| CC(C)(CO)[C@@H](O)C(=O)N/C=C/C(=O)NCCc1ccccc1 | 31.24% | -5.06% |
| CC(CC(=O)NCCc1ccccc1)NC(=O)[C@H](O)C(C)(C)CO (stereo partly specified) | 13.65% | -6.39% |
| CC(C)(CO)[C@H](O)C(=O)NCCCc1cn(C[C@H]2O[C@@H](n3ccc(N)nc3=O)[C@H](O)[C@@H]2O)nn1 | 12.15% | -9.07% |
| CC(C)(CO)[C@H](O)C(=O)NCc1cn(C[C@H]2O[C@@H](n3ccc(N)nc3=O)[C@H](O)[C@@H]2O)nn1 | 13.05% | -11.94% |
| C#CCNC(=O)[C@H](O)C(C)(C)CO | 0.74% | 3.62% |
| CC(C)(C)C(O)C(=O)NCCC(=O)NCCc1ccccc1 (stereo unspecified) | 10.92% | -6.19% |
| CC(C)(CO)C(O)C(=O)NCCCOP(=O)(O)OCC1OC(n2ccc(N)nc2=O)C(O)C1O (stereo unspecified) | -4.3% | -11.28% |
| CCCCCCCNS(=O)(=O)CCNC(=O)[C@H](O)C(C)(C)CO | 15.67% | -4.61% |
| CC(C)(CN)C(O)C(=O)NCCC(=O)NCCc1ccccc1 (stereo unspecified) | 10.68% | -6.66% |
| CC(C)(CO)[C@H](O)C(=O)NCCc1cn(C[C@H]2O[C@@H](n3ccc(N)nc3=O)[C@H](O)[C@@H]2O)nn1 | -0.66% | -7.3% |
| CC(C)(CO)[C@H](O)C(=O)NCCC(=O)OCc1cn(C[C@H]2O[C@@H](n3ccc(N)nc3=O)[C@H](O)[C@@H]2O)nn1 | 8.97% | -9.8% |
| CC(C)(CO)[C@@H](O)C(=O)NCCC(=S)NCCc1ccccc1 | 10.96% | -8.24% |
| CCCCCCCNC(=S)CCNC(=O)[C@H](O)C(C)(C)CO | 14.7% | -4.19% |
| CCCCCCNNC(=O)CCNC(=O)[C@H](O)C(C)(C)CO | 13.79% | -4.33% |
| CC(C)(CO)[C@H](O)C(=O)NCCC(=O)NCc1cn(C[C@H]2O[C@@H](n3ccc(N)nc3=O)[C@H](O)[C@@H]2O)nn1 | 2.11% | -13.27% |
| CC(C)(CO)[C@@H](O)C(=O)NCCC(=O)NNCc1ccccc1 | 15.8% | -5.42% |

— ChEMBL document CHEMBL4513148, “CO-ADD screening of Stellenbosch University (South Africa) compounds”
